The results in this text go back to PubChem BioAssay (Tox21).

Each structure is given as a SMILES string. Records with an inconclusive call do not appear. The source made the active and inactive calls. Unless noted, calls come from the whole dose curve; as a rule, active = well fitted curve in the direction sought with a large enough effect in the repeat runs; inconclusive = weak or mixed curves; inactive = no such curve, though single readings can be large; an effect the other way counts as inactive or inconclusive.

Assay [1] is described as follows: qHTS assay to identify small molecule antagonists of the retinoid acid receptor (RAR) signaling pathway - cell viability counter screen (AID 1159551). Note: nearly all actives have a fitted effect of over 35% in size. Note: potency is the fitted concentration of half-maximal effect. The method in brief:
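C3RL4 cells were seeded overnight at 37 C, then treated with compounds plus 1 uM (final) retinol for 6 h at 37 C. Viability was read as ATP by CellTiter-Glo luminescence after 30 min at room temperature.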

Assay [2] is described as follows: qHTS assay to identify small molecule antagonists of the retinoic acid receptor (RAR) signaling pathway (AID 1159552; note: nearly all actives have a fitted effect of over 50% in size; note: potency is the fitted concentration of half-maximal effect). Summed up:
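Luminescent RARE reporter read-out in C3RL4 cells: 6 hr co-treatment at 37 C of test compounds with retinol at 1 uM final. Cells plated overnight beforehand; luciferase reagent incubated 30 min at room temperature before reading.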
In general terms: Quantitative high-throughput screening tests each substance at several concentrations.

A short description of assay [3]: qHTS assay to identify small molecule agonists of the retinoic acid receptor (RAR) signaling pathway (AID 1159553). The method in brief: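 C3RL4 cells carrying a RARE luciferase reporter were plated overnight at 37 C, then exposed to compounds in DMSO for 6 hr at 37 C and 5% CO2. Luminescence was read 30 min after luciferase reagent addition at room temperature.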

The target of assay [4] is Luciferin 4-monooxygenase (Photinus pyralis) (UniProt P08659). The experiment in a line: qHTS assay to identify small molecule inhibitors of firefly luciferase (AID 1224835). Note: nearly all actives have a fitted effect of over 25% in size. Note: potency is the fitted concentration of half-maximal effect. The method in brief: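 Quantitative HTS format; KM concentrations of both substrates. Purified P. pyralis FLuc activity quantified from luminescence images.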
Chain of Luciferin 4-monooxygenase (Photinus pyralis) (P08659 whole entry, looked up): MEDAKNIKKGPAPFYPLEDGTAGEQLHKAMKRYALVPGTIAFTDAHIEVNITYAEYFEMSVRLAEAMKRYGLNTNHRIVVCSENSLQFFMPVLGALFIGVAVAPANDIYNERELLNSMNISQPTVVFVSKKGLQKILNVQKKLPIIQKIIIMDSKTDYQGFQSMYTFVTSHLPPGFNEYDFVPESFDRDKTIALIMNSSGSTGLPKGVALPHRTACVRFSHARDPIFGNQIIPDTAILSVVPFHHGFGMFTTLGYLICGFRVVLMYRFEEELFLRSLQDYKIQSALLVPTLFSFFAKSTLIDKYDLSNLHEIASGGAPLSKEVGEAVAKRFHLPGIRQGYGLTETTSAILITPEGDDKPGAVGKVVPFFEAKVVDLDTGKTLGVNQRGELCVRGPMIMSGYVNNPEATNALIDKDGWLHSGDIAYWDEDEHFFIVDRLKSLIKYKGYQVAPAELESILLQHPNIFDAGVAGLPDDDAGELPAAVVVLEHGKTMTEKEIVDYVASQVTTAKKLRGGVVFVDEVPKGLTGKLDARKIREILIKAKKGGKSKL
A short description of assay [5]: qHTS assay to identify small molecule agonists of the constitutive androstane receptor (CAR) signaling pathway - cell viability counter screen (AID 1224836). Note: nearly all actives have a fitted effect of over 45% in size. Note: potency is the fitted concentration of half-maximal effect. Summed up:
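Cell viability multiplexed with the CAR agonist screen: CellTiter-Fluor fluorescence after 23 hr at 37 C. HepG2-CYP2B6-hCAR cells got compounds at 15 concentrations with PK11195 at 0.75 uM final.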

Assay [6] deals with Nuclear receptor subfamily 1 group I member 3 (Homo sapiens) (UniProt Q14994). The experiment in a line: qHTS assay to identify small molecule antagonists of the constitutive androstane receptor (CAR) signaling pathway (AID 1224838). Note: nearly all actives have a fitted effect of over 40% in size. Note: potency is the fitted concentration of half-maximal effect. The method in brief:
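HepG2 cells stably co-transfected with hCAR and a CYP2B6-2.2kb luciferase reporter were seeded 4 h before compound addition at 15 concentrations. Cells were stimulated with 50 nM CITCO (final) for 24 h at 37 C; luciferase luminescence was then read.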

Assay [7] is described as follows: qHTS assay to identify small molecule antagonists of the estrogen related receptor signaling pathway with the pleiotropic PPARgamma coactivator (PGC) from Tox21 10K library - cell viability counter screen (AID 1224840; active = well fitted cell-killing curve with a large enough effect in the repeat runs, not every such curve was filed as active; note: nearly all actives have a fitted effect of over 40% in size; note: potency is the fitted concentration of half-maximal effect). Summed up:
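PGC/ERR cells were seeded at 2,000 cells/well and left 6 hours at 37 C/5% CO2 before pin-tool addition of compounds in DMSO. After 17.5 hours at 37 C, CellTiter-Fluor was added and fluorescence read 30 minutes later.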

Assay [8] is described as follows: qHTS assay to identify small molecule agonists of the estrogen related receptor signaling pathway with the pleiotropic PPARgamma coactivator (PGC) from Tox21 10K library (AID 1224842). Note: nearly all actives have a fitted effect of over 15% in size. Note: potency is the fitted concentration of half-maximal effect. Summed up:
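PGC/ERR reporter cells (NTP line) were seeded 2,000 per well, rested 6 h at 37 C/5% CO2, then pin-dosed with compounds in DMSO for 18 h at 37 C; luciferase read by One-Glo luminescence after 30 min at room temperature.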

Assay [9] in a line: qHTS assay to identify small molecule antagonists of the estrogen related receptor (ERR) signaling pathway from Tox21 library - cell viability counter screen (AID 1224834). Note: nearly all actives have a fitted effect of over 30% in size. Note: potency is the fitted concentration of half-maximal effect. The method in brief:
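ERR reporter cells were plated 6 h before compound addition, then exposed to test compounds in DMSO for 17.5 h at 37 C. Viability was read as CellTiter-Fluor fluorescence after a 30-minute incubation at 37 C.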

Assay [10] can be described thus: qHTS assay to identify small molecule antagonists of the constitutive androstane receptor (CAR) signaling pathway - cell viability counter screen (AID 1224837). Note: nearly all actives have a fitted effect of over 45% in size. Note: potency is the fitted concentration of half-maximal effect. Summed up: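 HepG2 cells stably expressing hCAR and a CYP2B6-2.2kb reporter were plated and pre-incubated 4 hr at 37 C/5% CO2, then given compounds at 15 concentrations plus 50 nM CITCO (final). After 23 hr, viability was read by CellTiter-Fluor fluorescence.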

A short description of assay [11]: qHTS assay to identify small molecule agonists of the hypoxia (HIF-1) signaling pathway - cell viability counter screen (AID 1224844; calls by dose curve; note: nearly all actives have a fitted effect of over 50% in size; note: potency is the fitted concentration of half-maximal effect). The method in brief: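 HRE-bla ME-180 cells in medium with 0.5% dialyzed FBS were preincubated 5 hrs at 37C, exposed to compounds for 17 hrs, then viability was read as CellTiter-Glo luminescence after 30 min at room temperature, in the reporter wells.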

The target of assay [12] is Nuclear receptor subfamily 1 group I member 3 (Homo sapiens) (UniProt Q14994). The experiment in a line: qHTS assay to identify small molecule agonists of the constitutive androstane receptor (CAR) signaling pathway (AID 1224839).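 For activation: HepG2 cells stably carrying human CAR and a CYP2B6 luciferase reporter; series mostly up to about 92 µM.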 Note: nearly all actives have a fitted effect of over 15% in size. Note: potency is the fitted concentration of half-maximal effect. Summed up: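 Luminescent ONE-Glo read-out after 24 hr, 37 C exposure of double-stable HepG2-CYP2B6-hCAR reporter cells to a 15-point compound series, in the presence of 0.75 uM PK11195 (final).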
Chain of Nuclear receptor subfamily 1 group I member 3 (Homo sapiens) (Q14994 whole entry, looked up): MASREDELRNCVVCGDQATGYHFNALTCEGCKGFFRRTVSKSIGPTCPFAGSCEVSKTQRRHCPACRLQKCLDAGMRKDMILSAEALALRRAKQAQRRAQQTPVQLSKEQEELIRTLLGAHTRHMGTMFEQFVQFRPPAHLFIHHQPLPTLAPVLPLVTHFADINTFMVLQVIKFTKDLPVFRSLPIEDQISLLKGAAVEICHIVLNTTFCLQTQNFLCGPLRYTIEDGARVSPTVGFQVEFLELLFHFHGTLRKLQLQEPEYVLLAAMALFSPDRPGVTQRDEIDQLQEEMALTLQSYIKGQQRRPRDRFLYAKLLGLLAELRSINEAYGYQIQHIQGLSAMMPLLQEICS

A short description of assay [13]: qHTS assay to identify small molecule antagonists of the estrogen related receptor signaling pathway with the pleiotropic PPARgamma coactivator (PGC) from Tox21 10K library (AID 1224841; call rule not given here; note: actives are mostly falling curves and most rising ones were filed inactive; nearly all actives have a fitted effect of over 50% in size; note: potency is the fitted concentration of half-maximal effect). Summed up: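 PGC/ERR reporter cells were seeded at 2,000 cells/well and held 6 hours at 37 C/5% CO2 before pin-tool addition of compounds in DMSO. After 18 hours at 37 C, One-Glo was added and luminescence read after 30 minutes at room temperature.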

For assay [14], the target named is Thyrotropin receptor (Homo sapiens) (UniProt P16473). The experiment in a line: qHTS assay to identify small molecule agonists of the thyroid stimulating hormone receptor (TSHR) signaling pathway (AID 1224843; calls by dose curve; note: nearly all actives have a fitted effect of over 45% in size). Summed up:
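Cell line HEK293 with TSHR; density 800/well. Exposure 30 min RT. Readout HTRF cAMP (cAMP-d2/anti-cAMP-cryptate), 1 h RT before reading.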

Assay [15] is described as follows: qHTS assay to identify small molecule agonists of H2AX (AID 1224845; active = well fitted activation curve with a large enough effect in the signal ratio in the repeat runs, not every such curve was filed as active; the % refers to the signal ratio). Summed up: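 Wild-type CHO-K1 cells plated overnight, then exposed 3 hr at 37C to compounds at 15 concentrations (0.76% DMSO). Lysed, then HTRF anti-pH2AX(S139)-cryptate/anti-H2AX-d2 detection after 24 hr at room temperature; emissions 665 and 620 nm.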

Chain of Thyrotropin receptor (Homo sapiens) (P16473 whole entry, looked up): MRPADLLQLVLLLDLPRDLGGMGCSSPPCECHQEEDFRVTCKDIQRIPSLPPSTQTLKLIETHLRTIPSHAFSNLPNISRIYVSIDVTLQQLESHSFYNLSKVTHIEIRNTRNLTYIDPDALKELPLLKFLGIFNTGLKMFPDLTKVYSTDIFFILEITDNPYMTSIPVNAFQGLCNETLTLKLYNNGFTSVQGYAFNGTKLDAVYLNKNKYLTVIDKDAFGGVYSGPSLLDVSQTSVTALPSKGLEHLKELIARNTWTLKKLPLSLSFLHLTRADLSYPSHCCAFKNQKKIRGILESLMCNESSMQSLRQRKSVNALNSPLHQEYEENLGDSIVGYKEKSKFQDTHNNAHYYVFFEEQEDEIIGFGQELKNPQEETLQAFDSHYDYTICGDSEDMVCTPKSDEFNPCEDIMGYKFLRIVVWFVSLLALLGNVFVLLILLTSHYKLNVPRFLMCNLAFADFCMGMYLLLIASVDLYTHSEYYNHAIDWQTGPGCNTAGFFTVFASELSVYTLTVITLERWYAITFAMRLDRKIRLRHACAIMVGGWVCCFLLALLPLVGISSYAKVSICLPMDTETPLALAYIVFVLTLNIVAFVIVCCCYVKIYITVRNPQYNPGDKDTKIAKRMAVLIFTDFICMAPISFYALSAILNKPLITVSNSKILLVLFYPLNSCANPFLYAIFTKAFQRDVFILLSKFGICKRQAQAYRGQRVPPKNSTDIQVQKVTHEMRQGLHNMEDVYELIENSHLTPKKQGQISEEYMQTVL

Take `ClC(Cl)=C(c1ccc(Cl)cc1)c1ccc(Cl)cc1`: the Potency entry in [1], in [2], in assay [3], in assay [4], in [5] and in [6] was “inactive” each time. In addition, the Potency result in [7] and in assay [8] was “inactive” each time.
As to `O=c1oc2ccccc2c(O)c1Cc1c(O)c2ccccc2oc1=O`, the Potency result in assay [1], in assay [2], in assay [3], in assay [9], in assay [5] and in [10] was “inactive” each time. The Potency result in assay [6], in assay [7], in [8] and in [11] was “inactive” in each case.
`COP(N)(=S)OC`: the Potency result in [1], in [2], in assay [9], in assay [4], in assay [5] and in [10] was “inactive” each time. For the same compound, the Potency entry in assay [6], in assay [12], in [7], in assay [13], in [8] and in [14] was “inactive” each time. Besides, the Potency result in assay [11] and in [15] was “inactive” throughout.
As for `O=C(Nc1ccc2[nH]ccc2c1)c1cc2cc(F)ccc2n1Cc1cccc(F)c1`, the Potency entry in assay [1], in assay [3], in assay [4], in assay [5], in assay [13] and in assay [15] was “inactive” in each case. For the same compound, the Potency in assay [2] was 68.6 µM (active); in assay [10] it was 61.1 µM (active); in [12], 27.3 µM (active); in assay [8], 2.73 µM (active); in [11], 43.6 µM (active).
As for `CC(C)CCCCCOC(=O)c1ccccc1C(=O)OCCCCCC(C)C`, the Potency result in [1], in [2], in assay [3], in assay [4], in assay [5] and in assay [6] was “inactive” each time. The Potency entry in assay [12], in [7], in [14] and in assay [11] was “inactive” each time.
As to `Oc1ccc(C(=C(Cl)Cl)c2ccc(O)cc2)cc1`, the Potency result in assay [1], in assay [2], in assay [3], in assay [4], in assay [5] and in assay [8] was “inactive” in each case. For the same compound, the Potency result in [15] is “inactive”. For the same compound, in assay [12], the Potency was 48.5 µM (active).
Take `Oc1cccc(-c2ccccc2)c1`: the Potency result in assay [1], in assay [2], in assay [9], in assay [5], in assay [10] and in [6] was “inactive” in each case. The Potency result in assay [7], in [8], in [14], in assay [11] and in assay [15] was “inactive” in each case. In addition, the values for the Potency in assay [4] and in [12] were 35.6 µM (active) and 54.5 µM (active), respectively.
For `CCOP(=S)(OCC)OC(Cl)C(Cl)(Cl)Cl` (configuration not stated), the Potency result in [1], in [2], in assay [3], in assay [9], in assay [5] and in assay [6] was “inactive” throughout. The Potency entry in assay [7], in [8], in assay [14] and in [11] was “inactive” each time.
As for `CC(O)C#N` (configuration not stated), the Potency entry in assay [1], in [2], in assay [9], in [4], in assay [5] and in assay [10] was “inactive” in each case. For the same compound, the Potency result in assay [12], in [7], in [14], in [11] and in [15] was “inactive” each time. Further, in [6], the Potency was 30.6 µM (active).
For `CC(C)(c1ccc(O)c(-c2ccccc2)c1)c1ccc(O)c(-c2ccccc2)c1`, the Potency in assay [1] is 54.5 µM (active); in assay [2], 54.5 µM (active); in assay [9], 61.1 µM (active); in assay [5], 54.5 µM (active); in assay [10], 68.6 µM (active); in assay [12], 17.2 µM (active). For the same compound, the Potency in [7] was 54.5 µM (active); in [13], 48.6 µM (active); in [11], 17.4 µM (active). The Potency entry in assay [4] and in [8] was “inactive” throughout.
